Assay results: PubChem BioAssay (NCATS)
Records with an inconclusive call do not appear. The source made the active and inactive calls. Unless noted, calls follow the shape of the dose curve; as a rule, active = well fitted inhibition curve with a large enough effect; inconclusive = small, poorly fitted or top-dose-only effect; inactive = flat fitted curve, though single readings scatter.

Key:
[1] = Drug repurposing screens with cells derived from glioblastoma tumor samples (AID 1345199); conditions: GBM patient neurospheres viability, ATP luminescence, 48 h; also: nearly all actives have a fitted effect of over 40% in size; also: potency is read from the fitted curve at half-maximal effect; as to activity, negative = cell killing: % is scaled to controls: 0 for no effect and ±100 for the full control effect
Summary of the method: (§1)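 Four patient lines of CD133+ GBM neurospheres were screened at several concentrations; hits were retested in those lines plus three slower-growing GBM lines, using 48-hour treatment and ATP-based viability.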

[2] = test system: astro; experiment: as above; conditions: viability, ATP luminescence, 48 h; series mostly up to 45.9 µM
Summary of the method: as §1

[3] = target: Nuclear receptor subfamily 1 group I member 2 (Rattus norvegicus) (UniProt Q9R1A7); experiment: qHTS assay for small molecule activators of the rat pregnane X receptor (rPXR) signaling pathway (AID 651751; call rule not given here; also: 0% is about no effect); conditions: rPXR reporter cells, luciferase (One-Glo), 24 h
Chain of Nuclear receptor subfamily 1 group I member 2 (Rattus norvegicus) (Q9R1A7 whole entry, looked up): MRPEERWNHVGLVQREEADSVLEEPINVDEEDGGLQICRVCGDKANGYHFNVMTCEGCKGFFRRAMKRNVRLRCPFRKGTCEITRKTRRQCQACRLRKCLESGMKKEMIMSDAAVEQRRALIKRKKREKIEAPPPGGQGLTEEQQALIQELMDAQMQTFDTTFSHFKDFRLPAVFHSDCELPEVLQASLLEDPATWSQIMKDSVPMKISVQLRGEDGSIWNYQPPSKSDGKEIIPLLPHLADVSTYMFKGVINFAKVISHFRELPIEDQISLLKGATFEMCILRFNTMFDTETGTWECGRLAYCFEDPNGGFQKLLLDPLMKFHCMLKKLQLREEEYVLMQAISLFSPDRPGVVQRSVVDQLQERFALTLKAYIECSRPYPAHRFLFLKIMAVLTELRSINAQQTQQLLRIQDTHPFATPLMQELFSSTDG

[4] = qHTS assay for small molecule activators of the human pregnane X receptor (PXR) signaling pathway (AID 720659; call rule not given here; also: 0% is about no effect); conditions: DPX-2 HepG2 CYP3A4-luciferase, 24 h; series mostly up to 92.3 µM
[5] = at 45.9 µM (top of the series), tumour line B
[6] = at 45.9 µM (top of the series), tumour line D
[7] = at 46 µM (top of the series), tumour line A
[8] = at 46.1 µM (top of the series), tumour line C

CC1=CCC(C(C)(C)O)CC1 (centres undefined)
inactive: activity, negative = cell killing [1, 5] -2.21% | activity, negative = cell killing [1, 6] -4.36% | activity, negative = cell killing [1, 7] -13.1% | activity, negative = cell killing [1, 8] -3.81% | Potency [2] | max response [3] -0.27% | outcome [4]

C[C@]12CCC(=O)C=C1CC[C@@H]1[C@@H]2[C@@H](O)C[C@@]2(C)[C@H]1CC[C@]2(O)C(=O)COP(=O)(O)O
inactive: activity, negative = cell killing [1, 5] -5.72% | activity, negative = cell killing [1, 6] -20.1% | activity, negative = cell killing [1, 7] -14% | activity, negative = cell killing [1, 8] -20.1% | Potency [2]

C/C1=C2N=C(/C=C3N=C(/C(C)=C4\[N-][C@@](C)([C@@H]5N=C1[C@](C)(CCC(=O)NCC(C)OP(=O)(O)O[C@H]1[C@@H](O)[C@@H](n6cnc7cc(C)c(C)cc76)O[C@@H]1CO)[C@H]5CC(N)=O)[C@@](C)(CC(N)=O)[C@@H]4CCC(N)=O)[C@@](C)(CC(N)=O)[C@@H]\3CCC(N)=O)C(C)(C)[C@@H]/2CCC(N)=O.CC(=O)O.[Co] (some centres undefined)
inactive: activity, negative = cell killing [1, 5] -15.2% | activity, negative = cell killing [1, 6] -26.7% | activity, negative = cell killing [1, 7] -29% | Potency [2]

CC1=C(/C=C/C(C)=C/C=C/C(C)=C/C=C/C=C(C)/C=C/C=C(C)/C=C/C2=C(C)CCCC2(C)C)C(C)(C)CCC1
inactive: activity, negative = cell killing [1, 5] -10.1% | activity, negative = cell killing [1, 6] -14.5% | activity, negative = cell killing [1, 7] -34.5% | activity, negative = cell killing [1, 8] 5.35% | Potency [2]

CCCCC(=O)O[C@]1(C(=O)CO)[C@H](C)C[C@H]2[C@@H]3CCC4=CC(=O)C=C[C@]4(C)[C@@]3(F)[C@@H](O)C[C@@]21C
inactive: activity, negative = cell killing [1, 5] -7.12% | activity, negative = cell killing [1, 6] -22.7% | activity, negative = cell killing [1, 8] -23.5% | Potency [2]

CC[C@H]1OC(=O)[C@H](C)[C@@H](O[C@H]2C[C@@](C)(OC)[C@@H](O)[C@H](C)O2)[C@H](C)[C@@H](O[C@@H]2O[C@H](C)C[C@H](N(C)C)[C@H]2O)[C@](C)(O)C[C@@H](C)/C(=N\OCOCCOC)[C@H](C)[C@@H](O)[C@]1(C)O
inactive: activity, negative = cell killing ([1]; at 20 µM (top of the series), tumour line C) -5.57% | activity, negative = cell killing ([1]; at 21.2 µM (top of the series), tumour line B) -9.58% | activity, negative = cell killing ([1]; at 21.2 µM (top of the series), tumour line D) -24% | activity, negative = cell killing ([1]; at 21.3 µM (top of the series), tumour line A) -24.2% | Potency [2]

Cc1ccccc1OCC(O)CNCCOc1ccc(C(N)=O)cc1 (centres undefined)
active: Potency ([1]; tumour line A) 17.8 µM
inactive: activity, negative = cell killing [1, 5] 6.35% | activity, negative = cell killing [1, 6] -24% | activity, negative = cell killing [1, 8] -1.19% | Potency [2]

CO/N=C(\C(=O)N[C@@H]1C(=O)N2C(C(=O)O)=C(CSc3cnns3)CS[C@H]12)c1csc(N)n1
inactive: activity, negative = cell killing [1, 5] -0.235% | activity, negative = cell killing [1, 6] 11.9% | Potency [2]

COC(C(=O)C(O)C(C)O)C1Cc2cc3cc(OC4CC(OC5CC(O)C(O)C(C)O5)C(O)C(C)O4)c(C)c(O)c3c(O)c2C(=O)C1OC1CC(OC2CC(OC3CC(C)(O)C(O)C(C)O3)C(O)C(C)O2)C(O)C(C)O1 (centres undefined)
active: Potency [2] 0.355 µM
